# Experimental data reported in PMC7862700, “An all-to-all approach to the identification of sequence-specific readers for epigenetic DNA modifications on cytosine”.
# Key:
# Assay in all cases: DAPPL (digital affinity profiling via proximity ligation, sequencing); 10 mM Tris-HCl pH 7.5, 50 mM NaCl, 1 mM DTT, 4% glycerol, room temperature, 30 min; GST-TFs on glutathione beads, 16-mer random dsDNA library, 0.1% formaldehyde crosslink after washing; high values mean tight binding
# FLI1 = molecular target: T1, FLI1 (Homo sapiens, UniProt Q01543 1-452); details: protein: recombinant; tags: N-terminal GST; dsDNA, one strand shown
# T1 sequence: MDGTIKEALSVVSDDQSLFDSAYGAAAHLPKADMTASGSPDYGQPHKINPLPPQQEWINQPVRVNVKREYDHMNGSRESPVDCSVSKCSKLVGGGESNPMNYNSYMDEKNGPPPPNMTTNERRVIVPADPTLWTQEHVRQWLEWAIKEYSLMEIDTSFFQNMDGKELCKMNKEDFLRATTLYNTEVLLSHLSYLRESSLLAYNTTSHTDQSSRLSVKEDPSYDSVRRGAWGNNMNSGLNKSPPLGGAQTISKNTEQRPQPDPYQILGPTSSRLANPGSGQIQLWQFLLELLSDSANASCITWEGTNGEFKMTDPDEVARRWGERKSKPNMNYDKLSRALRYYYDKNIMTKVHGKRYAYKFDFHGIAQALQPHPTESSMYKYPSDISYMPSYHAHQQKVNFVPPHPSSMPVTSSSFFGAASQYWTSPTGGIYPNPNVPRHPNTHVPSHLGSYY
# Procedure, shortened: (§1)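 Pools of DNA-barcoded human transcription factors, expressed in yeast as GST fusions on glutathione beads and combined with a tag-only sample, were incubated with 200 nmole of a 16-mer random double-stranded DNA library. Incubation took 30 min at room temperature in Tris/NaCl/DTT/glycerol buffer and was followed by washing, 0.1% formaldehyde crosslinking, proximity ligation (BsaI/T4 ligase, 1 h, 37 °C), PCR amplification and sequencing on an Illumina NextSeq500. Binding signal is the ratio of a hexamer's read frequency for a factor to its frequency for the tag-only sample.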
# ELK1 = molecular target: T2, ELK1 (Homo sapiens, UniProt P19419 1-428); details: protein: recombinant; tags: N-terminal GST; dsDNA, one strand shown
# T2 sequence: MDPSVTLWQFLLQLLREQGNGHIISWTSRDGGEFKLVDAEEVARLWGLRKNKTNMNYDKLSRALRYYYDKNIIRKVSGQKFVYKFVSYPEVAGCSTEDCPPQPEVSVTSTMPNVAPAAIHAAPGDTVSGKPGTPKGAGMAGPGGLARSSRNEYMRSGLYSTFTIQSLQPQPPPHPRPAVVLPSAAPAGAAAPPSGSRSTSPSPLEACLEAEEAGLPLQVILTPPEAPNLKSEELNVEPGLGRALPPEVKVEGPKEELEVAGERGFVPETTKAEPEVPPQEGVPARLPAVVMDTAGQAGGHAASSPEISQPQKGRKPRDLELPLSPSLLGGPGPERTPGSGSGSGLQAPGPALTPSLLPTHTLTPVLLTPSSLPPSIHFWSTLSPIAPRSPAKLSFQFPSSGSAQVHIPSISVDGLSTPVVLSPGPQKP
# Procedure, shortened: as §1
# GABPA = molecular target: T3, GABPA (Homo sapiens, UniProt Q06546 1-454); details: protein: recombinant; tags: N-terminal GST; dsDNA, one strand shown
# T3 sequence: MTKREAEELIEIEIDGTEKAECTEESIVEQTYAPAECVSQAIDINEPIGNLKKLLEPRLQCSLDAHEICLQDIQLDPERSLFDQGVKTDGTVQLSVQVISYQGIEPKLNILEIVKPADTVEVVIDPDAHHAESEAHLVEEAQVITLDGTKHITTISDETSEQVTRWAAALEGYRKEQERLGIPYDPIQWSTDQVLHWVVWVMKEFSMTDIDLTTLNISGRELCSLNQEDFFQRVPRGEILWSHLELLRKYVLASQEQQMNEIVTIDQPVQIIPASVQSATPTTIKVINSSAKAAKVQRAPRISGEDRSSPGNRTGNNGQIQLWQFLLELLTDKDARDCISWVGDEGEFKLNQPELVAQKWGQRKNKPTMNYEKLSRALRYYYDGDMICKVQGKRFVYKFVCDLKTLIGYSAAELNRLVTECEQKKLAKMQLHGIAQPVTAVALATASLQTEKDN
# Procedure, shortened: as §1
# ERG = molecular target: T4, ERG (Homo sapiens, UniProt P11308 1-479); details: protein: recombinant; tags: N-terminal GST; dsDNA, one strand shown
# T4 sequence: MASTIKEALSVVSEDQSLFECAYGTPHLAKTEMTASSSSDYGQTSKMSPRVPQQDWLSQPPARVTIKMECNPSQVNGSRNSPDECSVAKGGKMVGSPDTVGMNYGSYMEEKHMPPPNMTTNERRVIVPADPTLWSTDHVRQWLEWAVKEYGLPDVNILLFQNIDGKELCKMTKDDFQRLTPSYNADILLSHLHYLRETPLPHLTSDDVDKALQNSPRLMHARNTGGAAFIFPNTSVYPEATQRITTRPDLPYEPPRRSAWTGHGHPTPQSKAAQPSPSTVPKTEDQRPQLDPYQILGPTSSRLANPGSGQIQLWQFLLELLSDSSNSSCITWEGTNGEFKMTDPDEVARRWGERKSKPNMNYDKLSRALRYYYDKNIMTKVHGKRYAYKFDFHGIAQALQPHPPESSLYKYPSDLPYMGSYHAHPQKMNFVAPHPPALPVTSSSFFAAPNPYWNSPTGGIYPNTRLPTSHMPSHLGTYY
# Procedure, shortened: as §1
# ELF1 = ELF1 (Homo sapiens, UniProt P32519 1-619); details: protein: recombinant; tags: N-terminal GST; dsDNA, one strand shown
# Sequence of ELF1 (P32519 whole entry): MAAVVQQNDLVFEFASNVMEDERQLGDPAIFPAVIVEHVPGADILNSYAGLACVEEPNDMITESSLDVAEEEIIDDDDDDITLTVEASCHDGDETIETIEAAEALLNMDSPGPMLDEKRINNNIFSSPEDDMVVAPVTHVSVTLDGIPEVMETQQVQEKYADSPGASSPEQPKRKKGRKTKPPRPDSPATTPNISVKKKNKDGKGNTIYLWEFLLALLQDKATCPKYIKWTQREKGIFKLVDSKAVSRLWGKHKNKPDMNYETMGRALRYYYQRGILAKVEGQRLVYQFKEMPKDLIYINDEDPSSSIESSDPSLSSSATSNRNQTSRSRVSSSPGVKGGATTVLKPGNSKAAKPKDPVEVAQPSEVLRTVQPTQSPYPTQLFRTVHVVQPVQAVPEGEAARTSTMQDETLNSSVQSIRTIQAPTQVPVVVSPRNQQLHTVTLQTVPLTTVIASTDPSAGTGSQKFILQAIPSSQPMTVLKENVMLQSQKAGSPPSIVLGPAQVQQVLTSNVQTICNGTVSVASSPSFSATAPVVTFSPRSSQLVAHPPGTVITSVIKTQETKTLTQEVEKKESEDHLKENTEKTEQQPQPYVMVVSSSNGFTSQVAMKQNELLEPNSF
# Procedure, shortened: as §1
# EHF = molecular target: T5, EHF (Homo sapiens, UniProt Q9NZC4 1-300); details: protein: recombinant; tags: N-terminal GST; dsDNA, one strand shown
# T5 sequence: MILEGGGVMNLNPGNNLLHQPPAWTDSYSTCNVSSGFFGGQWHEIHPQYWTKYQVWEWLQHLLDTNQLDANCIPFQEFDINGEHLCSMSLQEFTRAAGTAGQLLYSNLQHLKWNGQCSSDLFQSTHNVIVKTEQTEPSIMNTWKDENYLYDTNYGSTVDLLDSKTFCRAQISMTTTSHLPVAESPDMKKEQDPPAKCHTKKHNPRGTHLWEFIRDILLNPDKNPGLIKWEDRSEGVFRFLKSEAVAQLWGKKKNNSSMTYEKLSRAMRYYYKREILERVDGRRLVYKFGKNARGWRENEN
# Procedure, shortened: as §1
# SPI1 = SPI1 (Homo sapiens, UniProt P17947 1-270); details: protein: recombinant; tags: N-terminal GST; dsDNA, one strand shown
# Procedure, shortened: as §1
# SPIB = SPIB (Homo sapiens, UniProt Q01892 1-262); details: protein: recombinant; tags: N-terminal GST; dsDNA, one strand shown
# Sequence of SPIB (Q01892 whole entry): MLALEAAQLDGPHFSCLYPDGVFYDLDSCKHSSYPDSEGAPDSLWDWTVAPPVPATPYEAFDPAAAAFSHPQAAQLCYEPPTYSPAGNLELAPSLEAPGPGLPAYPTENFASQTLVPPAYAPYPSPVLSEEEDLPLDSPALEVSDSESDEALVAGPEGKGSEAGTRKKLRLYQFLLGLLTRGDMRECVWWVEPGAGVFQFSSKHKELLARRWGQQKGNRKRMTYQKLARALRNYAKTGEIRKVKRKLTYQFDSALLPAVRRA
# Procedure, shortened: as §1
# ELK3 = molecular target: T6, ELK3 (Homo sapiens, UniProt P41970 1-407); details: protein: recombinant; tags: N-terminal GST; dsDNA, one strand shown
# T6 sequence: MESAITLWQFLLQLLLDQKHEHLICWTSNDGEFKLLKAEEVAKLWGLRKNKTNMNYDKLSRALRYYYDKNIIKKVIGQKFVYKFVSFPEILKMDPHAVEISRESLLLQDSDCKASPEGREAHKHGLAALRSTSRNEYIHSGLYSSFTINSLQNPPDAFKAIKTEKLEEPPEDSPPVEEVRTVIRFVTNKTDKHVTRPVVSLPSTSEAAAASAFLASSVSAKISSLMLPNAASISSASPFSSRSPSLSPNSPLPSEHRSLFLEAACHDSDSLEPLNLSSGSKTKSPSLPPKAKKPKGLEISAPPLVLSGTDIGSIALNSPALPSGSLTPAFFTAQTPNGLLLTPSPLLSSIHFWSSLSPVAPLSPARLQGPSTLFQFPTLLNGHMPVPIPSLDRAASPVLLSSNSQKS
# Procedure, shortened: as §1
# FEV = molecular target: T7, FEV (Homo sapiens, UniProt Q99581 1-238); details: protein: recombinant; tags: N-terminal GST; dsDNA, one strand shown
# T7 sequence: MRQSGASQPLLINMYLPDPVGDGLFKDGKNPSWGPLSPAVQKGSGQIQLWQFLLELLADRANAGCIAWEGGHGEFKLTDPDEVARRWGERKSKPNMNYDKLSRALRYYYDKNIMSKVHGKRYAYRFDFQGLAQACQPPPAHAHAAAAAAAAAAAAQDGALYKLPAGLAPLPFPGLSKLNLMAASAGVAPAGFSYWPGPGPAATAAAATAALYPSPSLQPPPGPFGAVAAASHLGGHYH
# Procedure, shortened: as §1
# ETV5 = ETV5 (Homo sapiens, UniProt P41161 1-510); details: protein: recombinant; tags: N-terminal GST; dsDNA, one strand shown
# Sequence of ETV5 (P41161 whole entry): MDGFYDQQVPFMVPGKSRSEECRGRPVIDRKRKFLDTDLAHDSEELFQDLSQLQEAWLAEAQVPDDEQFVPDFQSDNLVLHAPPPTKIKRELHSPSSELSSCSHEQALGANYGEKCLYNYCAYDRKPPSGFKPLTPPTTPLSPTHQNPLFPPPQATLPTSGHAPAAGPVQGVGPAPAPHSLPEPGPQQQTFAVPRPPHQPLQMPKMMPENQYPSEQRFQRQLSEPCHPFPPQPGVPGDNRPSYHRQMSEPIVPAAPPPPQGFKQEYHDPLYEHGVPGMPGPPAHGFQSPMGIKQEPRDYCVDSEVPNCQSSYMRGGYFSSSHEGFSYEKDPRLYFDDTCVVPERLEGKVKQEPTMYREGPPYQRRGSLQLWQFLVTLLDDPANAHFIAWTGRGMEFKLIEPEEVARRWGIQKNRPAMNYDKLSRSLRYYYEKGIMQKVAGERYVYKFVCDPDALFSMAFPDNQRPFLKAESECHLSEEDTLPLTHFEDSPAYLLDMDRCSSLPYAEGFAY
# Procedure, shortened: as §1
# HSF1 = HSF1 (Homo sapiens, UniProt Q00613 1-529); details: protein: recombinant; tags: N-terminal GST; chain copies: 3; dsDNA, one strand shown
# Sequence of HSF1 (Q00613 whole entry): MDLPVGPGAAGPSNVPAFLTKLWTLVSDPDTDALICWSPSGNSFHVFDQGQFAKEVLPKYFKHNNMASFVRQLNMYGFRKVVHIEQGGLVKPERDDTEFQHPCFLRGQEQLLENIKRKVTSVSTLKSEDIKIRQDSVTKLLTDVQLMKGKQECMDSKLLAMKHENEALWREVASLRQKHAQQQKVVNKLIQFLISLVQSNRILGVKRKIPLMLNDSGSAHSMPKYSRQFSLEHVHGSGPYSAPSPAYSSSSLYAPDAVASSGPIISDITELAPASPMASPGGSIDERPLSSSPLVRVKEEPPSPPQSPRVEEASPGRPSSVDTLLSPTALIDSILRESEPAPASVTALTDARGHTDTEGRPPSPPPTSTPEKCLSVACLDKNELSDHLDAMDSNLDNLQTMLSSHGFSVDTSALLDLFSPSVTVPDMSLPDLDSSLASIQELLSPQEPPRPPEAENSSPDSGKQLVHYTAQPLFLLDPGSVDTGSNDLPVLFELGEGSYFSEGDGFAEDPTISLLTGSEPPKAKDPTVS
# Procedure, shortened: as §1
# SPIC = molecular target: T8, SPIC (Homo sapiens, UniProt Q8N5J4 1-248); details: protein: recombinant; tags: N-terminal GST; dsDNA, one strand shown
# T8 sequence: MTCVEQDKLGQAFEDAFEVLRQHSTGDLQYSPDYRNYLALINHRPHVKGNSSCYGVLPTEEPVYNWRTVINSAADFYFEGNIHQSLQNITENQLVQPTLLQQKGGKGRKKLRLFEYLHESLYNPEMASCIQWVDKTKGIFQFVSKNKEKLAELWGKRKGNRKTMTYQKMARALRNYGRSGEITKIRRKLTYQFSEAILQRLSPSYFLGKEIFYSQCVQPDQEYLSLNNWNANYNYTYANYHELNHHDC
# Procedure, shortened: as §1
# ELF4 = ELF4 (Homo sapiens, UniProt Q99607 1-663); details: protein: recombinant; tags: N-terminal GST; dsDNA, one strand shown
# Sequence of ELF4 (Q99607 whole entry): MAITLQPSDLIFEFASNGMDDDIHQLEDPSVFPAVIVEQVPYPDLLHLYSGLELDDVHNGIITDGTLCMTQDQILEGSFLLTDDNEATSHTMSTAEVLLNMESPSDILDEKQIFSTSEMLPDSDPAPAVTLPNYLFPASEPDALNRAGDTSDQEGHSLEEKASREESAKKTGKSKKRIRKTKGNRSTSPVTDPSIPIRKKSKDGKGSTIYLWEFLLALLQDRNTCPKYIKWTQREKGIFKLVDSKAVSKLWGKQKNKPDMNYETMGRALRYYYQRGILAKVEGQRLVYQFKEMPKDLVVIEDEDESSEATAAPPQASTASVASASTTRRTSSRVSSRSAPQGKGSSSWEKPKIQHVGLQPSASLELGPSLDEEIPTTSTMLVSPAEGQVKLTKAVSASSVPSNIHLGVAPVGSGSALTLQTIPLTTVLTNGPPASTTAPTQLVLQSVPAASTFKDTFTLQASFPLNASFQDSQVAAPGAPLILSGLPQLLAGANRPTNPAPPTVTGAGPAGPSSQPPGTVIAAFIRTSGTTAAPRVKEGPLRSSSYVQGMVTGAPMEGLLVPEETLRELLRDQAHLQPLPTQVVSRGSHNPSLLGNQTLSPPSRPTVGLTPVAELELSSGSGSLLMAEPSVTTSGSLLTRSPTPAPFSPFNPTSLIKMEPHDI
# Procedure, shortened: as §1
# ELK4 = molecular target: T9, ELK4 (Homo sapiens, UniProt P28324-2 1-405); details: protein: recombinant; tags: N-terminal GST; dsDNA, one strand shown
# T9 sequence: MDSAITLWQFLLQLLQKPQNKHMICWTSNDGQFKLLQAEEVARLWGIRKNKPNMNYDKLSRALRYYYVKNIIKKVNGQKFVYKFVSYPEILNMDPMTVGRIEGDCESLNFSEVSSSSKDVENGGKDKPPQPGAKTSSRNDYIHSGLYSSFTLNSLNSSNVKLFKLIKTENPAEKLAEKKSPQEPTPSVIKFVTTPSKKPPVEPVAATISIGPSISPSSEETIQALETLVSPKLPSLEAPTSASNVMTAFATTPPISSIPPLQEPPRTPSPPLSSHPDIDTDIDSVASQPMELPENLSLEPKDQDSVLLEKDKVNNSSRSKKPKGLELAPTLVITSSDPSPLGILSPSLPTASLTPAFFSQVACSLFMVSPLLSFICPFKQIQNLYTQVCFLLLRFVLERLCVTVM
# Procedure, shortened: as §1
# ETV2 = molecular target: T10, ETV2 (Homo sapiens, UniProt O00321 1-342); details: protein: recombinant; tags: N-terminal GST; dsDNA, one strand shown
# T10 sequence: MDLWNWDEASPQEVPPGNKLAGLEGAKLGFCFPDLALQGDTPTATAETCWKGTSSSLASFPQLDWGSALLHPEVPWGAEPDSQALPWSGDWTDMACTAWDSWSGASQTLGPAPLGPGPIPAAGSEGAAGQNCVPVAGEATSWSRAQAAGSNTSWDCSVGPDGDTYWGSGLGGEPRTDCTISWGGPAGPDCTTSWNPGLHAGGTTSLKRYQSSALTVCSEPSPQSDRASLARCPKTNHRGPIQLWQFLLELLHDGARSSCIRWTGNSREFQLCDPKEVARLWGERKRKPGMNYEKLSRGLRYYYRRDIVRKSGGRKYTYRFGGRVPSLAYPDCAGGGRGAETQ
# Procedure, shortened: as §1
# ELF3 = molecular target: T11, ELF3 (Homo sapiens, UniProt P78545 1-371); details: protein: recombinant; tags: N-terminal GST; dsDNA, one strand shown
# T11 sequence: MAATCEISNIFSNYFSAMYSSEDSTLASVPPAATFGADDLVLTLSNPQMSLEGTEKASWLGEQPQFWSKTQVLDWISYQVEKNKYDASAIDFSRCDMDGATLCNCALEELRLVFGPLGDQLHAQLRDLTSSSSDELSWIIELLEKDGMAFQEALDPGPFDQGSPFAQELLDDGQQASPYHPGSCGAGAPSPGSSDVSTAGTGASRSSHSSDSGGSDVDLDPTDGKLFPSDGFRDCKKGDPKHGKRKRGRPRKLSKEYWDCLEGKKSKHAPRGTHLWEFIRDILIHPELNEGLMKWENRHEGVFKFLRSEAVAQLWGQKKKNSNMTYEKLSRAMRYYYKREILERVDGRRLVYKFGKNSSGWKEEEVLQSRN
# Procedure, shortened: as §1
# CRX = CRX (Homo sapiens, UniProt O43186 1-299); details: protein: recombinant; tags: N-terminal GST; dsDNA, one strand shown
# Sequence of CRX (O43186 whole entry): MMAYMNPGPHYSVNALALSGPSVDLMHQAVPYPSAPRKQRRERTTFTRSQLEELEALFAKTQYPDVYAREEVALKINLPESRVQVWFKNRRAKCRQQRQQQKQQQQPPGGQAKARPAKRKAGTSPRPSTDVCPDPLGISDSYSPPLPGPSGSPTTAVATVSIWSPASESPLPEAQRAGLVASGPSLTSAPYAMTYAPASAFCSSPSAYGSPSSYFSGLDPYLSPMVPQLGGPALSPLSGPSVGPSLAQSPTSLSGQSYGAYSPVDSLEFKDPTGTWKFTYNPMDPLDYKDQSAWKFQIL
# Procedure, shortened: as §1
# ETV1 = ETV1 (Homo sapiens, UniProt P50549 1-477); details: protein: recombinant; tags: N-terminal GST; dsDNA, one strand shown
# Sequence of ETV1 (P50549 whole entry): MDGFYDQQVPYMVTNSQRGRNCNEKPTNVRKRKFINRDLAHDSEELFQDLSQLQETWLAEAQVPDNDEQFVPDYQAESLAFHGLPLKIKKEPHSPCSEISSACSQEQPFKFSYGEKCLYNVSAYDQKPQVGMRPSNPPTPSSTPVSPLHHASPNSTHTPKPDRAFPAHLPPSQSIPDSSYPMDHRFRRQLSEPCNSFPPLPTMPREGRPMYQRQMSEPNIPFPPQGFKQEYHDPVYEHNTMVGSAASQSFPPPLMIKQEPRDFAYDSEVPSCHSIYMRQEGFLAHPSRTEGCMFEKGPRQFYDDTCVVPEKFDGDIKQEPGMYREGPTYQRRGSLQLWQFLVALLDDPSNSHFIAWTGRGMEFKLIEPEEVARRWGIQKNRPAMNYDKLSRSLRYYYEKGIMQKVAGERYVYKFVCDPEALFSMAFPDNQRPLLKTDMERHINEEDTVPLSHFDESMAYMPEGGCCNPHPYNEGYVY
# Procedure, shortened: as §1
sequence,measurement,setting,value
CTTGCC,binding signal,FLI1,"1.29 fold enrichment (6-mer frequency, TF over GST control)"
same,binding signal,ELK1,"1.17 fold enrichment (6-mer frequency, TF over GST control)"
same,binding signal,GABPA,"1.3 fold enrichment (6-mer frequency, TF over GST control)"
same,binding signal,ERG,"1.24 fold enrichment (6-mer frequency, TF over GST control)"
same,binding signal,ELF1,"1.29 fold enrichment (6-mer frequency, TF over GST control)"
same,binding signal,EHF,"1.33 fold enrichment (6-mer frequency, TF over GST control)"
same,binding signal,SPI1,"1.38 fold enrichment (6-mer frequency, TF over GST control)"
same,binding signal,SPIB,"1.22 fold enrichment (6-mer frequency, TF over GST control)"
same,binding signal,ELK3,"1.3 fold enrichment (6-mer frequency, TF over GST control)"
same,binding signal,FEV,"1.29 fold enrichment (6-mer frequency, TF over GST control)"
same,binding signal,ETV5,"1.17 fold enrichment (6-mer frequency, TF over GST control)"
same,binding signal,HSF1,"1.1 fold enrichment (6-mer frequency, TF over GST control)"
same,binding signal,SPIC,"1.66 fold enrichment (6-mer frequency, TF over GST control)"
same,binding signal,ELF4,"1.26 fold enrichment (6-mer frequency, TF over GST control)"
same,binding signal,ELK4,"1.17 fold enrichment (6-mer frequency, TF over GST control)"
same,binding signal,ETV2,"1.24 fold enrichment (6-mer frequency, TF over GST control)"
same,binding signal,ELF3,"1.43 fold enrichment (6-mer frequency, TF over GST control)"
same,binding signal,CRX,"1.1 fold enrichment (6-mer frequency, TF over GST control)"
same,binding signal,ETV1,"1.25 fold enrichment (6-mer frequency, TF over GST control)"
